The target in assay [1] is Rap guanine nucleotide exchange factor 3 (Homo sapiens) (UniProt O95398). The assay is described as follows: Confirmatory qHTS for antagonist of cAMP-regulated guanine nucleotide exchange factor 3 (EPAC1) (AID 1645880). Further: nearly all actives have a fitted effect of over 55% in size. Further: potency means the concentration at half of the fitted maximal effect. A digest of the protocol: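 Released BODIPY-GDP fluoresces less than Rap1-bound BODIPY-GDP; the signal is followed at 480/540 nm at 5-min intervals over 30 min, after 5 min at room temperature. Reactions contain 100 nM EPAC1, 250 nM RAP1B-BODIPY-GDP and 50 uM GDP; results are normalized to ATA and DMSO.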
In general terms: qHTS replaces the single test concentration by a dilution series.

Assay [2] has the same target. Nature of the assay: Confirmatory qHTS for agonist of cAMP-regulated guanine nucleotide exchange factor 3 (EPAC1) (AID 1645881). Further: nearly all actives have a fitted effect of over 75% in size. Further: potency means the concentration at half of the fitted maximal effect.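 On activation: EPAC1 catalysed release of BODIPY-GDP from Rap1B seen as fluorescence loss; 100% = effect of cAMP agonist control.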
The target of assay [3] is Rap guanine nucleotide exchange factor 4 (Homo sapiens) (UniProt Q8WZA2). The assay is described as follows: Confirmatory qHTS for agonist of cAMP-regulated guanine nucleotide exchange factor 4 (EPAC2) (AID 1645884).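 Further: nucleotide exchange releases bodipy-GDP from Rap1 and this lowers its fluorescence; nearly all actives have a fitted effect of over 65% in size.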 Further: potency means the concentration at half of the fitted maximal effect. On activation: on the % scale 0 is the no-effect control and ±100 the full control effect.
For assay [4] the target is unchanged. The assay is described as follows: Confirmatory qHTS for antagonist of cAMP-regulated guanine nucleotide exchange factor 4 (EPAC2) (AID 1645885). Further: nearly all actives have a fitted effect of over 25% in size. Further: potency means the concentration at half of the fitted maximal effect. On activity change, negative = inhibition: on the % scale 0 is the no-effect control and ±100 the full control effect.
For assay [5], the target named is Rap guanine nucleotide exchange factor 3 (Homo sapiens) (UniProt O95398). Nature of the assay: Counterscreen qHTS for antagonist of cAMP-regulated guanine nucleotide exchange factor 3 (EPAC1) (AID 1645888). Further: % of control where 0% means no effect. The method in brief:
(§1)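 Rap1B-BODIPY-GDP 250 nM + GDP 50 uM; cpds 7-pt, final 9.74 nM–152 uM (activator mode) or from 7.32 nM upwards (inhibitor mode); RT; FI 480/540 nm at 5 and 30 min, then ± cAMP, reread.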
(The purpose of a counterscreen is to sort out artefacts and off-target activity.)

For assay [6] the target is unchanged. Nature of the assay: Counterscreen qHTS for agonist of cAMP-regulated guanine nucleotide exchange factor 3 (EPAC1) (AID 1645889). Further: nearly all actives have a fitted effect of over 40% in size. Further: potency means the concentration at half of the fitted maximal effect. On activation: % of control where 0% means no effect. A digest of the protocol: as §1

The structures appear in SMILES notation. Inconclusive results are not listed. Values without a mark were called inactive. Calls of active or inactive are those of the source. The call rests on the fitted dose curve; in most records, active means well fitted curve in the direction sought with a large enough effect; inconclusive means small, poorly fitted or top-dose-only effect, or another doubt; inactive means no such curve, though single readings can be large; an effect the other way counts as inactive or inconclusive.

Sequence of Rap guanine nucleotide exchange factor 3 (Homo sapiens) (O95398 whole entry, looked up): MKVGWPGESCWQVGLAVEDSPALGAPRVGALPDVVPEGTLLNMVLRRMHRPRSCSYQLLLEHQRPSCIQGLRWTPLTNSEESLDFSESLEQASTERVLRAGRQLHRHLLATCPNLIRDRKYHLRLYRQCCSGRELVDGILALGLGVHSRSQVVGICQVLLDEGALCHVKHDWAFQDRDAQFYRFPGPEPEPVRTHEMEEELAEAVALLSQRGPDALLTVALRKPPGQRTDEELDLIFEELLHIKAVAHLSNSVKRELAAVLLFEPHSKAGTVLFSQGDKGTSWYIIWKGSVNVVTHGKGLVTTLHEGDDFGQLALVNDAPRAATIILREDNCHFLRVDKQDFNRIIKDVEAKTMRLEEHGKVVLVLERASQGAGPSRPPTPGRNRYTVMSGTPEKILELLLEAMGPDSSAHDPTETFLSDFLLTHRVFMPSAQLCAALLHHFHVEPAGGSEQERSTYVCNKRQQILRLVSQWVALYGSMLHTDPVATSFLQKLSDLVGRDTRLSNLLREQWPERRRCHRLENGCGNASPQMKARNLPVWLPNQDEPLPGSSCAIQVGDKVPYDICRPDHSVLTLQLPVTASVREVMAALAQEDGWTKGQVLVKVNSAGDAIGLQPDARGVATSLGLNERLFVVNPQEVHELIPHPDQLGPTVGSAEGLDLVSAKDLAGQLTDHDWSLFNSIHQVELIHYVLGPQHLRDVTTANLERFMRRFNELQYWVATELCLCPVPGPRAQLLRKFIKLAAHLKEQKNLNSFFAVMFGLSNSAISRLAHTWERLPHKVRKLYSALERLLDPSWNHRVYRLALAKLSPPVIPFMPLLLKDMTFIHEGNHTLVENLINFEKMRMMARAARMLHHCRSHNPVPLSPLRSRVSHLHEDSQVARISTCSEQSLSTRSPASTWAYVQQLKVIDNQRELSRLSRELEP
Sequence of Rap guanine nucleotide exchange factor 4 (Homo sapiens) (Q8WZA2 whole entry, looked up): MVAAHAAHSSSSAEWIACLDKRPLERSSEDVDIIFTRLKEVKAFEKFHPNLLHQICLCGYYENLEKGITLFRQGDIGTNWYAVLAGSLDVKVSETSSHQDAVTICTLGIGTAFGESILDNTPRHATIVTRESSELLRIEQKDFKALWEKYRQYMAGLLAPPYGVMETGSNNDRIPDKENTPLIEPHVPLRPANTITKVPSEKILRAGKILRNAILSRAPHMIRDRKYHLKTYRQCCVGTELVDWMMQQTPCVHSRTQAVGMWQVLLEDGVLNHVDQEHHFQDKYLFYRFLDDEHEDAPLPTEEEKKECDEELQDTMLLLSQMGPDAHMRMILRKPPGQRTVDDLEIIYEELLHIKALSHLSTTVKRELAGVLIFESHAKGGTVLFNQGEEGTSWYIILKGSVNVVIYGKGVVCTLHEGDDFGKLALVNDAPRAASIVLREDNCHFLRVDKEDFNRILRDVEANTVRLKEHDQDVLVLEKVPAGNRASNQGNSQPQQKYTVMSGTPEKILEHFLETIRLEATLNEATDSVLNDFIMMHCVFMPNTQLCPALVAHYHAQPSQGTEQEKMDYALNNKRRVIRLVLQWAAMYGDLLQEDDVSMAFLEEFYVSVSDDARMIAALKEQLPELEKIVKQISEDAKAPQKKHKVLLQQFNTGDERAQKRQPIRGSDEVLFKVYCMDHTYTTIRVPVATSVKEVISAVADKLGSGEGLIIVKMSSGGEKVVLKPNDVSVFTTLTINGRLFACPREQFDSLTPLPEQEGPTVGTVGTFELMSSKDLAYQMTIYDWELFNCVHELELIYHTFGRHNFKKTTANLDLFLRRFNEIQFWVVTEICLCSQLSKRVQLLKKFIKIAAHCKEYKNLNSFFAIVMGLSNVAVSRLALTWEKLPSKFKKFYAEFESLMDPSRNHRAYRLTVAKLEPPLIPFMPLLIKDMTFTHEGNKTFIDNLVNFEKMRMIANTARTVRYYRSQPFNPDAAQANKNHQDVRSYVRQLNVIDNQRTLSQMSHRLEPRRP

On to `Cc1cc2ccccn2c1C(=O)c1ccccc1F`, for which the Potency entry in assay [1], in assay [2] and in assay [4] was “inactive” throughout. Moreover, the activation in assay [3] was 3.67% [at 17.1 µM, percent relative to cAMP agonist control]; in assay [6], 21.5% [at 30.8 µM]. The activity change, negative = inhibition in assay [5] was -3.01% [at 30.8 µM].
In the case of `CC(Sc1ccc(Cl)cc1)C(=O)NNC(=O)c1csc(N2CCOCC2)n1` (stereo unspecified), the Potency result in assay [1], in assay [2] and in assay [4] was “inactive” each time. In addition, the activation in assay [3] is 4.3% [at 17.1 µM, percent relative to cAMP agonist control]; in assay [6], 30.8% [at 30.8 µM]. Also, the activity change, negative = inhibition in assay [5] was -11.6% [at 30.8 µM].
`COC(=O)C(C)N(C(=O)c1ccc(Cl)cc1)c1c(C)cccc1C` (stereo unspecified): the Potency result in assay [1], in assay [2], in assay [3], in assay [4], in assay [5] and in assay [6] was “inactive” in each case.
Regarding `O=C1S/C(=C\c2ccc(O)c([N+](=O)[O-])c2)C(=O)N1c1ccccc1Cl`, the values for the Potency in assay [1] and in assay [4] were 75.7 µM (active) and 47.8 µM (active), respectively. Besides, the Potency result in assay [2], in assay [3], in assay [5] and in assay [6] was “inactive” throughout.
For the molecule `CC1(C)CC(=O)c2sc(N3CCCCC3)nc2C1`, the Potency entry in assay [1], in assay [2], in assay [3], in assay [5] and in assay [6] was “inactive” each time. For the same molecule, in assay [4], the Potency is 75.7 µM (active).
As for `Cc1ccc2nc(-c3ccccc3)cc(C(=O)N3CC(C)OC(C)C3)c2c1` (stereo unspecified), the Potency entry in assay [1], in assay [2], in assay [3], in assay [4], in assay [5] and in assay [6] was “inactive” throughout.
`O/C=c1\ccc2cccc3nc(C(F)(F)F)nc1c23`: the Potency entry in assay [1], in assay [4] and in assay [5] was “inactive” throughout. Also, the results for the Potency in assay [2], in assay [3] and in assay [6] were 100 µM (active), 100 µM (active) and 39.8 µM (active), respectively.
For the molecule `O=C(CCCCCl)Nc1c2c(nc3ccccc13)CCC2`, the Potency result in assay [1], in assay [2] and in assay [4] was “inactive” each time. Besides, the activation is 1.22% [at 17.1 µM, percent relative to cAMP agonist control] in assay [3] and -2.96% [at 30.8 µM] in assay [6]. Moreover, the activity change, negative = inhibition in assay [5] was -8.13% [at 30.8 µM].
For `O=C(Nc1ccncc1)c1ccc2ncsc2c1`, the Potency result in assay [1], in assay [2], in assay [3], in assay [4], in assay [5] and in assay [6] was “inactive” throughout.
On to `Cc1ccc(N2NC(=O)/C(=C\c3cc4c(cc3[N+](=O)[O-])OCO4)C2=O)cc1C`, for which the Potency in assay [1] is 75.7 µM (active). The Potency result in assay [2], in assay [3], in assay [4], in assay [5] and in assay [6] was “inactive” each time.
For `CN(C)c1ccc(/C=C/C(=O)c2ccc3c(c2)OCO3)cc1`, the Potency result in assay [1] and in assay [5] was “inactive” each time. The Potency in assay [2] is 112 µM (active); in assay [3], 112 µM (active); in assay [4], 37.9 µM (active); in assay [6], 79.4 µM (active).
In the case of `CCc1nnc(NS(=O)(=O)c2ccc(Nc3ccc([N+](=O)[O-])c4nonc34)cc2)s1`, the Potency in assay [1] is 42.6 µM (active). Further, the Potency result in assay [2], in assay [3], in assay [4], in assay [5] and in assay [6] was “inactive” each time.
Regarding `CC1CCN(C(=O)CSc2nnc(CN3CCOCC3)n2-c2ccccc2)CC1`, the Potency result in assay [1], in assay [2], in assay [3], in assay [4], in assay [5] and in assay [6] was “inactive” each time.
On to `Cc1ccc(NC(=O)N2CCN(c3nnc(C)c4c(C)n(-c5ccc(Cl)cc5)nc34)CC2)c(C)c1`, for which the Potency entry in assay [1], in assay [2], in assay [3], in assay [4], in assay [5] and in assay [6] was “inactive” throughout.
`Cc1ccc(-c2csc(NS(=O)(=O)c3cccc(F)c3)n2)o1`: the Potency in assay [1] is 14.1 µM (active). Besides, the Potency entry in assay [2] and in assay [4] was “inactive” each time. For the same molecule, the activation was -0.922% [at 17.1 µM, percent relative to cAMP agonist control] in assay [3] and 14.9% [at 30.8 µM] in assay [6]. For the same molecule, the activity change, negative = inhibition in assay [5] is -6.02% [at 30.8 µM].
`Cc1cc(=O)n2c(sc3ccccc32)c1C#N`: the Potency result in assay [1], in assay [2] and in assay [4] was “inactive” in each case. Also, the activation is -1.37% [at 17.1 µM, percent relative to cAMP agonist control] in assay [3] and 22.2% [at 30.8 µM] in assay [6]. Further, the activity change, negative = inhibition in assay [5] was 11.2% [at 30.8 µM].
As for `Cc1cccc(/C(N)=N/OC(=O)Cc2cccc3ccccc23)c1`, the Potency result in assay [1], in assay [2] and in assay [4] was “inactive” in each case. Moreover, the activation is 2.49% [at 17.1 µM, percent relative to cAMP agonist control] in assay [3] and -1.93% [at 30.8 µM] in assay [6]. Further, the activity change, negative = inhibition in assay [5] was -15.4% [at 30.8 µM].
On to `O=C(C[n+]1cc(Br)cc2ccccc21)c1ccc(F)cc1`, for which the Potency result in assay [1], in assay [2] and in assay [4] was “inactive” in each case. Besides, the activation is 1.58% [at 17.1 µM, percent relative to cAMP agonist control] in assay [3] and 21% [at 30.8 µM] in assay [6]. In assay [5], the activity change, negative = inhibition is 9.18% [at 30.8 µM].
For `Cc1ccccc1CN1C(=O)c2ccccc2Sc2ccc(C(=O)O)cc21`, the Potency entry in assay [1], in assay [2], in assay [3], in assay [4], in assay [5] and in assay [6] was “inactive” each time.
Take `CC1(C(=O)NS(=O)(=O)c2cccc(F)c2)CCN1C(=O)C1(c2ccc(Cl)cc2)CCC1` (stereo unspecified): in assay [1], the Potency is 19 µM (active). Besides, the Potency result in assay [2], in assay [3], in assay [4], in assay [5] and in assay [6] was “inactive” in each case.
Consider `COc1ccc(N(C)C(=O)CC2(CC(=O)O)CCCCC2)cc1`, for which the Potency entry in assay [1], in assay [2] and in assay [4] was “inactive” in each case. The activation in assay [3] is 8.49% [at 17.1 µM, percent relative to cAMP agonist control]; in assay [6], 2.37% [at 30.8 µM]. Further, the activity change, negative = inhibition in assay [5] is 1.07% [at 30.8 µM].

These data come from PubChem BioAssay (NCATS).
